Results published in the supplement of paper PMC12632987.

T1: USP38, Q8NB14
T1 chain: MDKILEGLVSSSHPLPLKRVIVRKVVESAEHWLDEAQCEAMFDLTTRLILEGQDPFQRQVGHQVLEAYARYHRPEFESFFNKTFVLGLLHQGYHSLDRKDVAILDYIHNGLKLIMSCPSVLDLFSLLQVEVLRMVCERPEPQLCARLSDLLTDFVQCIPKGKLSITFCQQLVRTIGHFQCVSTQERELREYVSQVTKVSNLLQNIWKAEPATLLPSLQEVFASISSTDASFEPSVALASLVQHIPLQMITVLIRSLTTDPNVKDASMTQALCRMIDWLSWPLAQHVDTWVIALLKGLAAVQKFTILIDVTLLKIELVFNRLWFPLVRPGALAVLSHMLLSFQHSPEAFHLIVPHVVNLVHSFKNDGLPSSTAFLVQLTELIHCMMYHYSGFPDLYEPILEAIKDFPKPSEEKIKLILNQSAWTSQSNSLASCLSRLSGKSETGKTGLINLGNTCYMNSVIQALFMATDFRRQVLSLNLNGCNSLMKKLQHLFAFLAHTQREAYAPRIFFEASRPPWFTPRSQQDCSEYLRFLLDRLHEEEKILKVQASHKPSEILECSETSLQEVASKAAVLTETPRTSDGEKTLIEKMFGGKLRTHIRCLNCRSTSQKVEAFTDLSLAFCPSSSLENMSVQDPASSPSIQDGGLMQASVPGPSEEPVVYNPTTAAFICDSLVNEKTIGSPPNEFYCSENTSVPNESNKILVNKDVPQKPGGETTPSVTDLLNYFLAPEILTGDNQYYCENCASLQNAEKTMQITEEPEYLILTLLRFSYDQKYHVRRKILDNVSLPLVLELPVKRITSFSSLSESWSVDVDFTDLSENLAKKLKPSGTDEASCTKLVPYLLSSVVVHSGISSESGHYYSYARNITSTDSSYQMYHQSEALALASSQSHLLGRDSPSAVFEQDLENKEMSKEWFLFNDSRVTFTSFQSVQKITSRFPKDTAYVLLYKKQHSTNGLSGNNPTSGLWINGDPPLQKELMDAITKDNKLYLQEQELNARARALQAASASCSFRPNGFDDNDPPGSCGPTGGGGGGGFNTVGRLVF

B1: usp_38_diff_out_5_91_616 (protein)
chain: EEERKKIIEKAEELARLLKEAAELLEKGEDYTENIKRAIKLAEELAKALAGGDARERRLSLTFAGLAEALKEIENYPKELQIAMLKAHADVAEEAAELLK
B2: usp_38_diff_out_5_164_611 (protein)
chain: EVERIREEFEARADATLAALRALLAQARADPATARAALAQAEALVDDLADFYVEAVEEVNEADPSKVEEFLREASRRLEELSALVAELRALARAQAEAEA
B3: usp_38_diff_out_5_164_608 (protein)
chain: GVEEALEELRKIREELEKKLKELLEKAKENPEKLEEYKKEITKAMDEAIDKMNEITTRALEAHPERAEEILREYDEEVTKMLKEYNEVMEKLKKLEEEYK
B4: usp_38_diff_out_5_91_623 (protein)
chain: AERREEAVRLAKEAAEYLKKAAELLEAGEDYTEEIKRAREALTRAAELLAKGNAREQRLALTAAGMAEALDELPRYSKELQIAMLKELADVAKELAEQLA
B5: usp_38_diff_out_5_164_609 (protein)
chain: MVEEKLKEMEEIRDETIEKLDELLEEAKKNPEKLEEIKKEINELTEEAIDKMNELTTEALEADPERAEEILKHYDELMTELLTHKKEVLEEIEKLKKEKE
B6: usp_38_diff_out_5_164_610 (protein)
chain: GVEELLKEMEEIKKETLEKLDKLLEEAKKNPEKLDEYKKEINELTNEAIDKMNELTTEALELDPERAEEILRHYDEIMTELLTHKQKVLDEIEKLKKEKE
B7: usp_38_diff_out_5_91_614 (protein)
chain: EERRKKLIEKAEEAAKKLEEAAKRLEAGEDYTKDIEEAIELYREIAAALADGDARERRLSLTAAGMALALEKLGEYPKDLQIAMLKAHADVAKEMAEQLK
B8: usp_38_diff_out_5_91_615 (protein)
chain: EERRKELIKKAKEAAKKLKEAAELLEKGEDYTKEIEEAIKLYKELAEALAGGNARERRLSLTAAGAAIALEKLDEYPKELQIAMLKAHAEVTKQMAEELE
B9: usp_38_diff_out_5_91_622 (protein)
chain: EETRKEAVKLAKEAAEALKKAAELLEKGEDYTEELKKAYEALTKLAELLAKGDAREQRLALTAAGIAEALKELPRYPKELQIAMLKELADVAKELAEQLE
B10: usp_38_diff_out_5_91_618 (protein)
chain: AEARAEQIRLAEEAARLLEEAARRLEAGEDYTADVERAIALFRELAAALAGGDARQRRLSLTAAGLALALEELPRYSRELQIAMLRAHADVARAMAEELR
B11: usp_38_diff_out_5_80_613 (protein)
chain: SLLEEARRLAEEALKAEDLETFEELLKQLVETVRRAAEEALERGTLDETVRELSGILLELDKEVRKSSNKEKKKLAKEYLNQAVDVLAAAELRALEREAA
B12: usp_38_diff_out_5_164_606 (protein)
chain: MVEEALKRMEEIAKELEAKLKALLAEAKKNPAKLAEYEKQITDATNEALDELNEITTKALEANPEKADEILEHYDRVVTRMLTAYNAAKAELAALKKEAA
B13: usp_38_diff_out_5_164_607 (protein)
chain: GVEEALKELEKTAEELKKKLKELLEEAKKNPEKLDEYKKKITEAVNEAIDKINEITTKALEAHPEQADEILRHYDEVVTEMLTEYNAALEELEKLKKEAA
B14: usp_38_diff_out_5_164_612 (protein)
chain: AVEAIRAEFEAAADAALAELKALLAEAKADPSKVEEKLKEAEAVLDELLDLLVEATERVAEEDPSQVEAFLREADARLEELLGIIAEIRELARKVREAKA
B15: usp_38_diff_out_5_91_621 (protein)
chain: EERRKELIKLAEEAAKLLEKAAELLEKGEDYTEAIKKAIELYKKLAEELKGGGPRERRLSLTAAGAAIALEELPKYSKELQIAMLKELADVTKELAEELK
B16: usp_38_diff_out_5_91_617 (protein)
chain: EEERRRLIELAEEAAELLKKAAELLEKGEDYTEAVKKAIELLKELAKLLAGGDSRERRLSLTAAGMAEALEELDKYPKELQIAMLKAMADVAKEMAEQLR

Biological target: T1, USP38, Q8NB14
Experiment: median log2 fold change of GCK-ALFA target abundance (FLAG IP / Myc IP barcode read proportion) (log2 ratio); each designed protein is fused to an ALFA-tag nanobody in HEK293 cells to bring the named protein to FLAG-tagged glucokinase (GCK); Myc marks an untargeted standard; higher = target protein stabilised (more abundant)
Conditions: target protein: 3xFLAG-MCP-GCK-ALFA reporter; HEK293 landing pad (RPLP)
Procedure, shortened: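 An ALFA-nanobody-fused binder library was recombined into HEK293 landing-pad cells and induced with 2 μg mL^−1 doxycycline. Cells were transfected with a plasmid expressing a FLAG-tagged target and a Myc-tagged standard. After 48 h, lysates underwent anti-FLAG and anti-Myc immunoprecipitation, and circular RNA barcodes were reverse transcribed, amplified and sequenced. Target abundance is the per-binder median log2 ratio of FLAG to Myc barcode read proportions. Barcodes needed ≥10^−7 proportion in both replicates, binders ≥3 barcodes per replicate, and a 10^−6 pseudocount was added; the two replicates were pooled.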

Binder | median log2 fold change
B1 | 0.153
B2 | -0.198
B3 | 0.0441
B4 | 0.1
B5 | 0.206
B6 | -0.17
B7 | 0.105
B8 | 0.0701
B9 | 0.0965
B10 | 0.0905
B11 | -0.169
B12 | -0.164
B13 | -0.164
B14 | -0.239
B15 | 0.214
B16 | 0.486
